Data published in PubChem BioAssay (NCATS).
Where “and” joins values, the source holds several entries; their conditions need not be identical. Identical values can stand only once. Inconclusive results are not listed. More than one record can exist for a structure, and the calls need not agree. Unmarked numbers belong to inactive results. Calls of active or inactive are those of the source. Calls come from the whole dose curve; as a rule, active = well fitted curve in the direction sought with a large enough effect; inconclusive = small, poorly fitted or top-dose-only effect, or another doubt; inactive = no such curve, though single readings can be large; an effect the other way counts as inactive or inconclusive.

Key:
[1] = Drug repurposing screens with cells derived from glioblastoma tumor samples (AID 1345199); details: GBM patient neurospheres viability, ATP luminescence, 48 h; note: nearly all actives have a fitted effect of over 40% in size
Method in brief: (§1)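 Primary testing used CD133+ neurospheres from four GBM patients, seven concentrations, 48 h exposure and ATP-based viability; confirmation added three slower-growing patient lines.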

astro = control astrocytes; test: as above; details: viability, ATP luminescence, 48 h; series mostly up to 45.9 µM
Method in brief: as §1

[2] = qHTS assay to identify inhibitors of the type 1 interferon - major histocompatibility complex class I in skeletal muscle: Counter screen cell viability and HiBit confirmation (AID 1347412); details: iHSKM muscle cells + IFN-b, HiBiT or CellTiter-Glo, 24 h; for activity change, negative = inhibition: at 45.9 µM (top of the series); for all read-outs here: nearly all actives have a fitted effect of over 60% in size
Method in brief: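 HLA-B*08:01–HiBiT knock-in immortalized human myoblasts (C25cl48) stimulated with 4.0 ng/ml human IFN-beta and dosed with compound in a 12-point 1:3 titration (top final 46 uM). After 24 hrs at 37 C, HiBiT lytic luminescence or CellTiter Glo ATP read out.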

CAOV3 = test: Primary qHTS to identify gynecologic anti-cancer compounds using libraries of approved drugs and bioactive compounds (AID 1345084); details: Gynecologic cancer cell panel viability, ATPlite luminescence, 48 h; series mostly up to 57.5 µM; note: nearly all actives have a fitted effect of over 55% in size
Method in brief: (§2)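 Measured: luminescence after ATPlite addition (15 min, RT). Exposure: 48 h, 37 C, 5% CO2.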

CASKI = test: as above; details: Gynecologic cancer cell panel viability, ATPlite luminescence, 48 h; series mostly up to 57.5 µM
Method in brief: as §2

Es-2 = test: as above; details: Gynecologic cancer cell panel viability, ATPlite luminescence, 48 h; series mostly up to 57.5 µM
Method in brief: as §2

HeLa = test: as above; details: Gynecologic cancer cell panel viability, ATPlite luminescence, 48 h; series mostly up to 57.5 µM
Method in brief: as §2

Hek293T = test: as above; details: Gynecologic cancer cell panel viability, ATPlite luminescence, 48 h, control line for the selectivity index; series mostly up to 57.5 µM
Method in brief: as §2

JEG-3 = test: as above; details: Gynecologic cancer cell panel viability, ATPlite luminescence, 48 h; series mostly up to 57.5 µM
Method in brief: as §2

OV90 = test: as above; details: Gynecologic cancer cell panel viability, ATPlite luminescence, 48 h; series mostly up to 57.5 µM
Method in brief: as §2

PA-1 = test: as above; details: Gynecologic cancer cell panel viability, ATPlite luminescence, 48 h; series mostly up to 57.5 µM
Method in brief: as §2

Tov-21-G = test: as above; details: Gynecologic cancer cell panel viability, ATPlite luminescence, 48 h; series mostly up to 57.5 µM
Method in brief: as §2

Tov112D = test: as above; details: Gynecologic cancer cell panel viability, ATPlite luminescence, 48 h; series mostly up to 57.5 µM
Method in brief: as §2

SKOV3 = test: as above; details: Gynecologic cancer cell panel viability, ATPlite luminescence, 48 h; series mostly up to 57.5 µM
Method in brief: as §2

C33A = test: as above; details: Gynecologic cancer cell panel viability, ATPlite luminescence, 48 h; series mostly up to 57.5 µM
Method in brief: as §2

[3] = at 45.9 µM (top of the series), tumour line D
[4] = at 46 µM (top of the series), tumour line A
[5] = at 46.1 µM (top of the series), tumour line C
[6] = at 45.9 µM (top of the series), tumour line B
% is set by controls: 0 for no effect and ±100 for the full control effect; potency is the fitted concentration of half-maximal effect.

CCCCCC[C@@H](O)C/C=C\CCCCCCCC(=O)O
activity, negative = cell killing [1, 3]: -4.78% and -10.9%
activity, negative = cell killing [1, 4]: -28%
activity, negative = cell killing [1, 5]: -19.3% and -4.11%
Potency ([1]; tumour line A): 20000 nM (active)

CO/N=C(\C(=O)N[C@@H]1C(=O)N2C(C(=O)O)=C(COC(C)=O)CS[C@H]12)c1csc(N)n1 (stereo in doubt)
activity, negative = cell killing [1, 6]: -12.2%
activity, negative = cell killing [1, 3]: 9.74%
activity, negative = cell killing [1, 4]: -20.5%
activity, negative = cell killing [1, 5]: -2.27%
Potency (astro): inactive

O=C(Nc1ccncc1)c1cc([N+](=O)[O-])ccc1Cl
Potency ([2]; HiBiT): 15700 nM (active)
activity change, negative = inhibition ([2]; Viability): -27.4%

O=C(Nc1ccc2c(c1)CCN(Cc1ncn[nH]1)C2)c1ccccc1-c1ccc(C(F)(F)F)cc1
Potency (CAOV3): inactive
Potency (CASKI): inactive
Potency (Es-2): inactive
Potency (HeLa): inactive
Potency (Hek293T): inactive
Potency (JEG-3): inactive
Potency (OV90): inactive
Potency (PA-1): inactive
Potency (Tov-21-G): inactive
Potency (Tov112D): inactive

N=c1ccn2c(n1)O[C@H]1[C@H](O)[C@@H](CO)O[C@H]12
activity, negative = cell killing [1, 3]: -31.3%
activity, negative = cell killing [1, 5]: -5.87%

C=C(Nc1ccc(OCC)cc1)Nc1ccc(OCC)cc1
activity, negative = cell killing [1, 3]: -18.8%
activity, negative = cell killing [1, 5]: -12.9%
Potency (astro): inactive

CC[C@H]1OC(=O)[C@H](C)C(=O)[C@H](C)[C@@H](O[C@@H]2O[C@H](C)C[C@H](N(C)C)[C@H]2O)[C@](C)(OC)C[C@@H](C)C(=O)[C@H](C)[C@H]2N(CCCCn3cnc(-c4cccnc4)c3)C(=O)O[C@]12C
activity, negative = cell killing [1, 6]: -5.03%
activity, negative = cell killing [1, 3]: 5.49%
activity, negative = cell killing [1, 4]: -23.7%
activity, negative = cell killing [1, 5]: 5.5%

CC1(C)C[C@@H]1C(=O)N/C(=C\CCCCSC[C@H](N)C(=O)O)C(=O)O
activity, negative = cell killing [1, 6]: -13% and -12.1%
activity, negative = cell killing [1, 3]: 1.02% and -4.66%
activity, negative = cell killing [1, 4]: -10.2% and -10.8%
activity, negative = cell killing [1, 5]: -10.6% and -17.9%
Potency (astro): inactive

CC(C)Cc1ccc([C@H](C)C(=O)O)cc1
activity, negative = cell killing [1, 6]: 4.71%
activity, negative = cell killing [1, 3]: 0.88%
activity, negative = cell killing [1, 4]: -14%
activity, negative = cell killing [1, 5]: 8.55%
Potency (astro): inactive

C=CCN1C(=O)C(CC(C)C)NC1=S (stereo not drawn)
activity, negative = cell killing [1, 6]: -28.5% and -13.5%
activity, negative = cell killing [1, 3]: -8.69% and -21.9%
activity, negative = cell killing [1, 4]: -6.38% and -35.5%
activity, negative = cell killing [1, 5]: -6.48% and -20.2%
Potency (astro): inactive

CC(C)(C)c1ccc(S(=O)(=O)/C=C/C#N)cc1
Potency ([2]; HiBiT): 2790 nM (active)
Potency ([2]; Viability): 11100 nM (active)

C=CC(N)CCC(=O)O (stereo not drawn)
activity, negative = cell killing [1, 6]: -2.82%
activity, negative = cell killing [1, 3]: -18.8%
activity, negative = cell killing [1, 4]: -11.6%
activity, negative = cell killing [1, 5]: -7.65%

CCCSc1ccc2nc(NC(=O)OC)[nH]c2c1
Potency (Es-2): 3550 nM (active)
Potency (HeLa): 2000 nM (active)
Potency (Hek293T): 891 nM (active)
Potency (PA-1): 1580 nM (active)
Potency (SKOV3): 2240 nM (active)
Potency (Tov-21-G): 2000 nM (active)
Potency (Tov112D): 1120 nM (active)

CCOC(=O)N1CCN(/[N+]([O-])=N/Oc2ccc([N+](=O)[O-])cc2[N+](=O)[O-])CC1
Potency ([2]; HiBiT): 6250 nM (active)
activity change, negative = inhibition ([2]; Viability): 17.2%

CCCCC[C@H](O)/C=C/[C@@H]1[C@@H](C/C=C\CCCC(=O)O)[C@@H](O)C[C@H]1O
activity, negative = cell killing ([1]; at 20 µM (top of the series), tumour line C): -5.83%
activity, negative = cell killing ([1]; at 21.2 µM (top of the series), tumour line B): 0.321%
activity, negative = cell killing ([1]; at 21.2 µM (top of the series), tumour line D): -15.4%
activity, negative = cell killing [1, 6]: 1.47%
activity, negative = cell killing [1, 3]: -6.45%
activity, negative = cell killing [1, 4]: -9.88%
activity, negative = cell killing [1, 5]: -1.95%
Potency (astro): inactive

O=C(NOCC1CC1)c1cc(Br)c(F)c(F)c1Nc1ccc(I)cc1Cl
activity change, negative = inhibition ([2]; Viability): -18.5%

O=C(O)COc1ccc(C(=O)c2cccs2)c(Cl)c1Cl
activity, negative = cell killing [1, 6]: -12.4% and -10%
activity, negative = cell killing [1, 3]: -10.2% and 1.54%
activity, negative = cell killing [1, 4]: -22.1% and -29.6%
activity, negative = cell killing [1, 5]: -20.3% and -8.25%

O=C(O)[C@H](O)[C@@H](O)[C@H](O)[C@H](O)CO
activity, negative = cell killing [1, 6]: -3.35% and -2.21%
activity, negative = cell killing [1, 3]: -11.3% and 8.58%
activity, negative = cell killing [1, 4]: -25.5% and -7.46%
activity, negative = cell killing [1, 5]: 0.0662% and -1.71%
Potency (astro): inactive

O=C1C(SCCO)=C(SCCO)C(=O)c2ccccc21
Potency ([2]; HiBiT): 2790 nM (active)
Potency ([2]; Viability): 4970 nM (active)

C[N+](C)(C)CCOP(=O)(O)OP(=O)([O-])OC[C@H]1O[C@@H](n2ccc(N)nc2=O)[C@H](O)[C@@H]1O
activity, negative = cell killing [1, 6]: -6.25% and -7.43%
activity, negative = cell killing [1, 3]: -2.69% and -5.13%
activity, negative = cell killing [1, 4]: -13.9%
activity, negative = cell killing [1, 5]: -5.84% and 8.06%

CCOC(=O)C1=C(C)NC(C)=C(C(=O)OCC)C1c1c(F)c(F)c(F)c(F)c1F
activity change, negative = inhibition ([2]; HiBiT): -2.44%
activity change, negative = inhibition ([2]; Viability): 9.02%

O=c1[nH]c2ccccc2n1CCCN1CCN(C(c2ccccc2)c2ccccc2)CC1
Potency (C33A): inactive
Potency (HeLa): inactive
Potency (JEG-3): inactive
Potency (Tov112D): inactive
Potency (astro): inactive

COc1ccc(/C=C2\COc3ccc(C)cc3C2=O)cc1O
Potency ([2]; HiBiT): 14000 nM (active)
activity change, negative = inhibition ([2]; Viability): -21.6%
